{"source": "paper PMC7819943", "about": "“Rice protein-binding microarrays: a tool to detect cis-acting elements near promoter regions in rice”", "note": "Over roughly 35,000 sequences, “fluorescence intensity (a.u.)” has its median near 10,000; the highest 2% begin near 52,000. Only a selection was taken, and the highest values are over-represented in it overall."}
{"target": "T1, OsWOX13 (Oryza sativa, UniProt Q5QMM3 1-267)", "T1 sequence": "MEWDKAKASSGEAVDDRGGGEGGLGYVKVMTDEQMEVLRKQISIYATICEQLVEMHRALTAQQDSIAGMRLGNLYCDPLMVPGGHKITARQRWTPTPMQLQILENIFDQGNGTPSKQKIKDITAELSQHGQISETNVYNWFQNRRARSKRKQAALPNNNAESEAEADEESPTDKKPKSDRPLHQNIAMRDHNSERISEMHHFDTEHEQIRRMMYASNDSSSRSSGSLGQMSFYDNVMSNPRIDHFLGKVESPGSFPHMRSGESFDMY", "test": "protein-binding microarray (RPBM); PBS, 2% BSA, 51.3 ng/ul salmon testes DNA, 50 uM zinc acetate, 200 nM TF, 25 C, 1 h; high values mean tight binding", "details": "protein: recombinant; tags: N-terminal polyhistidine and DsRed monomer fusion (pET32a); label: CyDye5-dUTP incorporated in the synthesized complementary strand; 3' TTTTT single-stranded linker to array surface; dsDNA, one strand shown", "in_short": "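In PBS with 2% BSA, salmon testes DNA and 50 µM zinc acetate, 200 nM protein was incubated on a custom Agilent array at 25 °C for 1 h and then washed off. The array had been made double-stranded by primer extension with Cy5-dUTP and blocked with 2% BSA. The proteins were transcription factors fused N-terminally to polyhistidine and DsRed, expressed in E. coli BL21-CodonPlus and purified on Ni–NTA. The binding signal is per-feature fluorescence intensity (arbitrary units) from an Axon 4000B scanner.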"}
{"sequence": "ATGCCATCCAATCAAGCCACGACGATCCACAGCCATAGTGCGGAGTCACCTAGTGCAG", "binding signal": "11500 fluorescence intensity (a.u.)"}
{"sequence": "TTTTAAACTAATACTTAATTAATCATATATTAATTAGGTACGGAGTCACCTAGTGCAG", "binding signal": "19200 fluorescence intensity (a.u.)"}
{"sequence": "TCTGATAGCTTGTGAGGGTTTCATTCATCCTCTGCTAGTGCGGAGTCACCTAGTGCAG", "binding signal": "6630 fluorescence intensity (a.u.)"}
{"sequence": "TTAGATAGATTAATATGTGATAGATCTTCACAAACAGACACGGAGTCACCTAGTGCAG", "binding signal": "54900 fluorescence intensity (a.u.)"}
{"sequence": "GGGCATAAATTTTGGTGATTTTCGGTTTTCTGAAGTTCCTCGGAGTCACCTAGTGCAG", "binding signal": "7130 fluorescence intensity (a.u.)"}
{"sequence": "TAATAATAATAATAATGCAAATTACCAAAATATAAGCCCACGGAGTCACCTAGTGCAG", "binding signal": "6280 fluorescence intensity (a.u.)"}
{"sequence": "TCGTAAATTTAAATCCATAGATTTAAGGAATACTTAGGCTCGGAGTCACCTAGTGCAG", "binding signal": "25900 fluorescence intensity (a.u.)"}
{"sequence": "GACACTGGGTAAATTATTCAATTCTAACTAAATTATATGACGGAGTCACCTAGTGCAG", "binding signal": "4590 fluorescence intensity (a.u.)"}
{"sequence": "GAGCCTAATTAATTCGTGATTAGCCTAATGACGGATTAATCGGAGTCACCTAGTGCAG", "binding signal": "57400 fluorescence intensity (a.u.)"}
{"sequence": "TTATTAATTCCATAATCAGAACTTTGATGTGATATAACCTCGGAGTCACCTAGTGCAG", "binding signal": "9130 fluorescence intensity (a.u.)"}
{"sequence": "TTTAGGATTGAAGTAAACTGTAAACTATATGTCTGACCGCCGGAGTCACCTAGTGCAG", "binding signal": "16600 fluorescence intensity (a.u.)"}
{"sequence": "CCGGTCTCCAAATCTTTATTAATTGCTTCCTCAAAACCCCCGGAGTCACCTAGTGCAG", "binding signal": "3980 fluorescence intensity (a.u.)"}
{"sequence": "TTATAACACAAATAATATAATAGATATATAGACTGTTGTCCGGAGTCACCTAGTGCAG", "binding signal": "3650 fluorescence intensity (a.u.)"}
{"sequence": "TAATTTATTAATTTATTATTAGAGTATATATATTTCAAGACGGAGTCACCTAGTGCAG", "binding signal": "6800 fluorescence intensity (a.u.)"}
{"sequence": "CGGTCAAATTATCCAAATTAATTAAAGAGGGAACTCGGTCCGGAGTCACCTAGTGCAG", "binding signal": "35300 fluorescence intensity (a.u.)"}
{"sequence": "TTGTAGATTTATACCTGTCCTAATCAGAGTATACTGTATTCGGAGTCACCTAGTGCAG", "binding signal": "3990 fluorescence intensity (a.u.)"}
{"sequence": "GGGAGAGGTGATGAGTGATTGGAGTAGAGGGGAGATGAGGCGGAGTCACCTAGTGCAG", "binding signal": "12600 fluorescence intensity (a.u.)"}
{"sequence": "AAAATTATGGATTGGATGATTAATCACTGATAGGTAGTACCGGAGTCACCTAGTGCAG", "binding signal": "56900 fluorescence intensity (a.u.)"}
{"sequence": "AATAACTGATGACTGTGAATGATTGATACGATGTAGTAGGCGGAGTCACCTAGTGCAG", "binding signal": "65300 fluorescence intensity (a.u.)"}
{"sequence": "CTTAATTAACACTCGTAAGATTGACAAATAGTTGAATATCCGGAGTCACCTAGTGCAG", "binding signal": "60300 fluorescence intensity (a.u.)"}
{"sequence": "TTGATTGCAGATCAAATGCATGCAATAAGAATGGAGATGGCGGAGTCACCTAGTGCAG", "binding signal": "19600 fluorescence intensity (a.u.)"}
{"sequence": "CAGTTATGTGATTGGACTATAAATACGATATATGTTGTGTCGGAGTCACCTAGTGCAG", "binding signal": "28700 fluorescence intensity (a.u.)"}
{"sequence": "ATGAAATGATTTGATTGAAATATTATGAAATGATTTGAGACGGAGTCACCTAGTGCAG", "binding signal": "39500 fluorescence intensity (a.u.)"}
{"sequence": "ATTGATTTGATGAAACTAATTTAATATTATAAATATTATTCGGAGTCACCTAGTGCAG", "binding signal": "26000 fluorescence intensity (a.u.)"}
{"sequence": "CTGATTTAAATTGAAAGCAACCGTCTTTTGATTTGTGTAGCGGAGTCACCTAGTGCAG", "binding signal": "57100 fluorescence intensity (a.u.)"}
{"sequence": "GCGAACTTAATTGCTGCTAGAATGCTGCTGAAATTGGTGACGGAGTCACCTAGTGCAG", "binding signal": "8360 fluorescence intensity (a.u.)"}
{"sequence": "ACTGATAACTTCCAACTGATAATTGGAGAAGGAGGGTTTGCGGAGTCACCTAGTGCAG", "binding signal": "12400 fluorescence intensity (a.u.)"}
{"sequence": "GGCCGATTGATTGGGTCCGAGTAATCTCGGAAATGTGGGGCGGAGTCACCTAGTGCAG", "binding signal": "53600 fluorescence intensity (a.u.)"}
{"sequence": "CAAGATTTTAATAAATGCATAATTTTATGAATCGCATAGACGGAGTCACCTAGTGCAG", "binding signal": "7290 fluorescence intensity (a.u.)"}
{"sequence": "AAATCAATTACTAGTGCGCGGTTTGTTGAGGAAAAGGCAACGGAGTCACCTAGTGCAG", "binding signal": "6960 fluorescence intensity (a.u.)"}
{"sequence": "ATTGTATCTAATTATTGGCAACATGGAAATTAATCTCTTGCGGAGTCACCTAGTGCAG", "binding signal": "9160 fluorescence intensity (a.u.)"}
{"sequence": "TCTGATTATTAATTATCACTTTATCAGTCTCCAACGTTTACGGAGTCACCTAGTGCAG", "binding signal": "40900 fluorescence intensity (a.u.)"}
{"sequence": "ATGATTGCCGTATGATATGTGATACGAAAGAGTTGGGGATCGGAGTCACCTAGTGCAG", "binding signal": "32700 fluorescence intensity (a.u.)"}
{"sequence": "CTTGTCAATCTACAGAGAGTCCACGAGTTAGTAGTATGTGCGGAGTCACCTAGTGCAG", "binding signal": "8690 fluorescence intensity (a.u.)"}
{"sequence": "AAATTAACTTAATTAATAAGTTGAGCAGCCTGTAGGCCTTCGGAGTCACCTAGTGCAG", "binding signal": "17500 fluorescence intensity (a.u.)"}
{"sequence": "AGCTAATTAAGCTAGTGAGAGCTAGTGGAGGTACATGGCTCGGAGTCACCTAGTGCAG", "binding signal": "11600 fluorescence intensity (a.u.)"}
{"sequence": "TTTGACCTTTGTTCTGATTGCTACAACGAGGGAAAGTTTACGGAGTCACCTAGTGCAG", "binding signal": "4690 fluorescence intensity (a.u.)"}
{"sequence": "CTAAACACGTCCTATCATGTCACGTAGATAATATGACACGCGGAGTCACCTAGTGCAG", "binding signal": "4110 fluorescence intensity (a.u.)"}
{"sequence": "ATACTTGACAGGTTTTATGCATATAAGAAAATCTGTTTAACGGAGTCACCTAGTGCAG", "binding signal": "7520 fluorescence intensity (a.u.)"}
{"sequence": "GGAAATTTAACTATTTGCCACTTTTAGGTTTATCAATTATCGGAGTCACCTAGTGCAG", "binding signal": "4880 fluorescence intensity (a.u.)"}
{"sequence": "TTCGAAAATTACCTGTAACCTTCCATCCATCACACACACACGGAGTCACCTAGTGCAG", "binding signal": "3500 fluorescence intensity (a.u.)"}
{"sequence": "ATAATTGGTAAAGATGGATTCAAAATATTATTAATAATTGCGGAGTCACCTAGTGCAG", "binding signal": "26200 fluorescence intensity (a.u.)"}
{"sequence": "ACACCAATTGAACATTTGGATGTAAACATTAGGGATGCTGCGGAGTCACCTAGTGCAG", "binding signal": "3400 fluorescence intensity (a.u.)"}
{"sequence": "TTGTAATTAATTAACTGATTAATTAAACTGCATGAATTTTCGGAGTCACCTAGTGCAG", "binding signal": "60100 fluorescence intensity (a.u.)"}
{"sequence": "ATGAAGAAACTGTTGGTGATTTGACAAGTAGGCTTGGTTCCGGAGTCACCTAGTGCAG", "binding signal": "6530 fluorescence intensity (a.u.)"}
